Experimental data published in PubChem BioAssay (NCATS).
Records with an inconclusive call do not appear. The source made the active and inactive calls. Calls come from the whole dose curve; as a rule, active = well fitted curve in the direction sought with a large enough effect; inconclusive = small, poorly fitted or top-dose-only effect, or another doubt; inactive = no such curve, though single readings can be large; an effect the other way counts as inactive or inconclusive.

Columns and labels:
[1] = P-glycoprotein substrates identified in KB-8-5-11 adenocarcinoma cell line, qHTS therapeutic library screen (AID 1346987); note: potency is the fitted concentration of half-maximal effect; nearly all actives have a fitted effect of over 65% in size
Procedure, shortened: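 P-gp-mediated resistance screen: KB-8-5-11 cells treated 72 h with compounds in dose-response. CellTiter-Glo viability.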

[2] = system: Zika virus NS2B-NS3 protease (unlinked complex); assay: Primary screen GU Rhodamine qHTS for Zika virus inhibitors: Unlinked NS2B-NS3 protease assay (AID 1347159); note: nearly all actives have a fitted effect of over 60% in size; note: potency is the fitted concentration of half-maximal effect; for activity change, negative = inhibition: % is set by controls: 0 for no effect and ±100 for the full control effect
Procedure, shortened: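 A qHTS format was used, with compound concentrations ranging up to 114 microM. Each compound was preincubated with 25 nM NS2B-NS3 protease, and the substrate was then added at 1.5 microM. Curves were fitted with a 4-parameter Hill model.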

[3] = system: Zika virus NS2B-NS3 protease (linked construct); assay: Primary screen NINDS Rhodamine qHTS for Zika virus inhibitors (AID 1347160); note: nearly all actives have a fitted effect of over 55% in size; note: potency is the fitted concentration of half-maximal effect; for activity change, negative = inhibition: % is set by controls: 0 for no effect and ±100 for the full control effect
Procedure, shortened: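 Kinetic fluorescence (Ex 480 nm, Em 540 nm) over 15 min with 1.5 microM Rhodamine110 peptide and 25 nM linked protease.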

[4] = target: Calcium and integrin-binding protein 1 (Homo sapiens) (UniProt Q99828); assay: Primary qHTS for Identification of Calcium Integrin Binding Protein 1 (CIB1) Competitor (AID 1508620);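 note: GST tagged CIB1 binding a fluorescein labelled alphaIIb integrin peptide tracer; top concentration of the series differs between compounds; % is set by controls: 0 for no effect and ±100 for the full control effect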
Chain of Calcium and integrin-binding protein 1 (Homo sapiens) (Q99828 whole entry, looked up): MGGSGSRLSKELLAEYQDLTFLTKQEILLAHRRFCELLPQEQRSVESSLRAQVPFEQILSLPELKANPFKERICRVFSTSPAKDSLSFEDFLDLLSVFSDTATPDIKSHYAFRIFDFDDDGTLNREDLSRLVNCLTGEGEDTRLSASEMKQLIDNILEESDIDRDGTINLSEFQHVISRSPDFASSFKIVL
Procedure, shortened: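 Fluorescence polarization competition: GST-tagged CIB1 (1 uM final) preincubated with compound 15 min at room temperature, then FITC-labelled alphaIIb peptide (100 nM final) added. After 15 min at room temperature, polarization read at Ex 480/Em 540.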

[5] = Primary qHTS for inhibitors of nuclear receptor binding SET domain protein 2 (NSD2) in an isogenic RCH-ACV NSD2 p.E1099K mutant (9B) (AID 1645876); note: nearly all actives have a fitted effect of over 70% in size; note: potency is the fitted concentration of half-maximal effect
[6] = Primary qHTS for inhibitors of nuclear receptor binding SET domain protein 2 (NSD2) in an RCH-ACV wild type WT cells (2C) (AID 1645877); note: nearly all actives have a fitted effect of over 70% in size; note: potency is the fitted concentration of half-maximal effect
[7] = target: Glutathione peroxidase 1 (Homo sapiens) (UniProt P07203); assay: Primary qHTS Assay for Inhibitors of Recombinant Selenoprotein Glutathione Peroxidase 1 (GPX1) (AID 1845191); note: nearly all actives have a fitted effect of over 65% in size; for activity, negative = inhibition: % is set by controls: 0 for no effect and ±100 for the full control effect
Chain of Glutathione peroxidase 1 (Homo sapiens) (P07203 whole entry, looked up): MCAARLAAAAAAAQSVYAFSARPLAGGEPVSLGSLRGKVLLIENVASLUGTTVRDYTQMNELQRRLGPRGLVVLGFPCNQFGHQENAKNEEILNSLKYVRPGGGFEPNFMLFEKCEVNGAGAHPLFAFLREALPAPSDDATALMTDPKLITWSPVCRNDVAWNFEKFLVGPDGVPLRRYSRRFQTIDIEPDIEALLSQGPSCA
Procedure, shortened: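 GR-coupled assay: compounds preincubated 30 min at room temperature with GPX1, then reaction started with CHP; final 10 nM GPX1, 1 mM GSH, 0.5 mM CHP, 0.5 mM NADPH, 100 nM GR, 0.01% BSA, pH 7.5 Tris buffer. NADPH fluorescence (340/450 nm) read at 0 and 15 min.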

[8] = target: Phospholipid hydroperoxide glutathione peroxidase GPX4 (Homo sapiens) (UniProt P36969); assay: Primary qHTS Assay for Inhibitors of Recombinant Selenoprotein Glutathione Peroxidase 4 (GPX4) (AID 1845192); conditions: outcome: dose series up to 50 µM unless noted; note: nearly all actives have a fitted effect of over 65% in size
Chain of Phospholipid hydroperoxide glutathione peroxidase GPX4 (Homo sapiens) (P36969 whole entry, looked up): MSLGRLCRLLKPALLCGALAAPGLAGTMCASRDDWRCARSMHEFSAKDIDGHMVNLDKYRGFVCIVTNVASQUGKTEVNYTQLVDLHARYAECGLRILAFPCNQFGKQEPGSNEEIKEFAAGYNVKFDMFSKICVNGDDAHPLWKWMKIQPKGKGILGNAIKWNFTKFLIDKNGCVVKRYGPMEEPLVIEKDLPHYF
Procedure, shortened: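 GR-coupled assay: recombinant GPX4 preincubated 30 min with compound at room temperature; final 200 nM GPX4, 1 mM GSH, 0.5 mM cumene hydroperoxide, 0.5 mM NADPH, 100 nM GR, 0.01% BSA, pH 7.5 Tris. NADPH fluorescence (340/450 nm) read at 0 and 15 min.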

[9] = target: Luciferin 4-monooxygenase (Photinus pyralis) (UniProt P08659); assay: Primary firefly luciferase (FLuc) qHTS assay for identification of artifact compounds. (AID 1845220); note: nearly all actives have a fitted effect of over 60% in size;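 for activity change, negative = inhibition: plate controls were DMSO vehicle for no effect and no enzyme for full effect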
Procedure, shortened: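 Titrated compounds were incubated 15 min at RT, protected from light, with luciferin and ATP at 10 uM; reaction started with 10 nM FLuc, luminescence imaged at 5 min, and concentration-response fitted by Hill equation.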

[10] = Primary fluorescence-based thiol-reactive (MSTI) qHTS assay for identification of artifact compounds. (AID 1845221); note: nearly all actives have a fitted effect of over 65% in size; note: potency is the fitted concentration of half-maximal effect;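 for activity change, negative = thiol reactive: thiol-reactive compounds lower the probe fluorescence signal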
Procedure, shortened: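 A multi-concentration qHTS design tested compounds against 4 uM MSTI, pH 7.4 phosphate-buffered saline. Plates were protected from light for 1 h at room temperature before imaging fluorescence.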

[11] = system: Nanoluciferase (engineered Oplophorus gracilirostris luciferase); assay: Primary Nanoluciferase (NLuc) qHTS assay for identification of artifact compounds. (AID 1845222);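 note: NLuc secreted into diluted conditioned medium of S16 cells; 0% = DMSO and -100% = no enzyme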
Procedure, shortened: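 qHTS format, against NLuc in S16 cell-conditioned medium. Nano-Glo substrate 1:100 was added after 15 min at room temperature. Luminescence was taken after a further 5 min.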

C33A = assay: Primary qHTS to identify gynecologic anti-cancer compounds using libraries of approved drugs and bioactive compounds (AID 1345084); conditions: Gynecologic cancer cell panel viability, ATPlite luminescence, 48 h; series mostly up to 57.5 µM; note: nearly all actives have a fitted effect of over 55% in size; note: potency is the fitted concentration of half-maximal effect
Procedure, shortened: (§1)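 ATP-based viability (ATPlite), 1,000 cells/well, 16 h pre-incubation, 48 h compound at 37 C, 5% CO2, 15 min RT before read.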

CASKI = assay: as above; conditions: Gynecologic cancer cell panel viability, ATPlite luminescence, 48 h; series mostly up to 57.5 µM
Procedure, shortened: as §1

Es-2 = assay: as above; conditions: Gynecologic cancer cell panel viability, ATPlite luminescence, 48 h; series mostly up to 57.5 µM
Procedure, shortened: as §1

HeLa = assay: as above; conditions: Gynecologic cancer cell panel viability, ATPlite luminescence, 48 h; series mostly up to 57.5 µM
Procedure, shortened: as §1

Hek293T = assay: as above; conditions: Gynecologic cancer cell panel viability, ATPlite luminescence, 48 h, control line for the selectivity index; series mostly up to 57.5 µM
Procedure, shortened: as §1

JEG-3 = assay: as above; conditions: Gynecologic cancer cell panel viability, ATPlite luminescence, 48 h; series mostly up to 57.5 µM
Procedure, shortened: as §1

OV90 = assay: as above; conditions: Gynecologic cancer cell panel viability, ATPlite luminescence, 48 h; series mostly up to 57.5 µM
Procedure, shortened: as §1

Tov112D = assay: as above; conditions: Gynecologic cancer cell panel viability, ATPlite luminescence, 48 h; series mostly up to 57.5 µM
Procedure, shortened: as §1

COc1ccc2c(c1)CN(C(=O)CCN1CCC(Cc3ccccc3)CC1)CCS2
inactive: Potency [2] | Potency [3] | outcome [4] | Potency [7] | Potency [8] | Potency [9] | Potency [10] | Potency [11] | Potency (C33A) | Potency (CASKI) | Potency (Es-2) | Potency (HeLa) | Potency (Hek293T) | Potency (JEG-3) | Potency (Tov112D)
active: Potency [1] 6.32 µM | Potency [5] 11.2 µM | Potency [6] 10 µM | Potency (OV90) 6.31 µM

CCCCC(=O)N(Cc1ccc(-c2ccccc2-c2nn[nH]n2)cc1)C(C(=O)O)C(C)C (stereo unspecified)
inactive: Potency [2] | Potency [3] | Potency [5] | Potency [6] | Potency [9] | Potency [10] | Potency (C33A) | Potency (CASKI) | Potency (Es-2) | Potency (HeLa) | Potency (Hek293T) | Potency (JEG-3) | Potency (OV90) | Potency (Tov112D)

CCOc1ccc(-c2nc(-c3cccc4c3CCC4NCCO)no2)cc1OCC (stereo unspecified)
inactive: Potency [2] | Potency [3] | outcome [4] | Potency [7] | Potency [8] | Potency [9] | Potency [10] | Potency [11] | Potency (C33A) | Potency (CASKI) | Potency (HeLa) | Potency (Hek293T) | Potency (JEG-3) | Potency (Tov112D)
active: Potency [5] 6.49 µM | Potency [6] 7.28 µM

C=C1C(=O)O[C@@H]2/C=C(/C)CC3C=C(C[C@H](OC(=O)/C(C)=C\C)[C@@H]12)C(=O)O3 (stereo partly specified)
active: Potency [5] 16 µM
inactive: Potency [2] | Potency [3] | outcome [4] | Potency [7] | Potency [8] | Potency [9] | Potency [11] | Potency (C33A) | Potency (CASKI) | Potency (Es-2) | Potency (HeLa) | Potency (JEG-3) | Potency (OV90) | Potency (Tov112D)

CC[C@H](C)[C@H]1O[C@]2(CC[C@@H]1C)C[C@@H]1C[C@@H](C/C=C(\C)[C@@H](O[C@H]3C[C@H](OC)[C@@H](O[C@H]4C[C@H](OC)[C@@H](O)[C@H](C)O4)[C@H](C)O3)[C@@H](C)/C=C/C=C3\CO[C@@H]4[C@H](O)C(C)=C[C@@H](C(=O)O1)[C@]34O)O2
active: Potency [5] 20.5 µM | Potency [6] 9.16 µM
inactive: Potency [3] | outcome [4] | Potency [9] | Potency [11] | Potency (C33A) | Potency (CASKI) | Potency (Es-2) | Potency (HeLa) | Potency (JEG-3) | Potency (OV90) | Potency (Tov112D)

Clc1ccccc1CNCC1CCC(CNCc2ccccc2Cl)CC1 (stereo unspecified)
active: Potency [5] 18.3 µM | Potency [6] 20.5 µM
inactive: Potency [2] | Potency [3] | outcome [4] | Potency [7] | Potency [8] | Potency [9] | Potency [10] | Potency [11] | Potency (C33A) | Potency (CASKI) | Potency (HeLa) | Potency (Hek293T) | Potency (OV90)

COc1ccc(Cl)cc1[C@@]1(F)C(=O)Nc2cc(C(F)(F)F)ccc21
active: Potency [5] 7.28 µM | Potency [6] 5.78 µM
inactive: Potency [3] | outcome [4] | Potency [9] | Potency [10] | Potency [11] | Potency (C33A) | Potency (CASKI) | Potency (Es-2) | Potency (JEG-3) | Potency (OV90)

CCN(CC)c1ccc(C(=C2C=CC(=[N+](CC)CC)C=C2)c2cc(S(=O)(=O)O)ccc2S(=O)(=O)[O-])cc1
inactive: outcome [4] | Potency [7] | Potency [8]
active: Potency (C33A) 10 µM | Potency (Es-2) 28.2 µM | Potency (Hek293T) 12.6 µM | Potency (OV90) 12.6 µM

CC(=O)N1c2ccc(-c3ccc(C(=O)O)cc3)cc2C(Nc2ccc(Cl)cc2)CC1C (stereo unspecified)
inactive: outcome [4] | Potency [8] | Potency [9] | Potency [10] | Potency [11] | Potency (C33A) | Potency (Hek293T)
active: Potency [2] 20 µM | Potency [3] 8.91 µM | Potency [5] 0.0325 µM | Potency [6] 0.0205 µM

CC(CCC1(O)OC2CC3C4CC=C5CC(O[C@@H]6O[C@H](CO)[C@@H](O[C@@H]7O[C@H](CO)[C@@H](O)[C@H](O)[C@H]7O)[C@H](O)[C@H]6O[C@@H]6O[C@@H](C)[C@H](O)[C@@H](O)[C@H]6O)CCC5(C)C4CCC3(C)C2C1C)CO[C@@H]1O[C@H](CO)[C@@H](O)[C@H](O)[C@H]1O (stereo partly specified)
inactive: Potency [2] | Potency [3] | outcome [4] | Potency [7] | Potency [8] | activity change, negative = inhibition [9] 1.02% [at 11.6 µM] | activity change, negative = thiol reactive [10] 204% [at 11.5 µM] | activity, negative = inhibition [11] 4.58% [at 11.6 µM] | activity change, negative = cytotoxicity (C33A) 1.45% [at 11.6 µM] | activity change, negative = cytotoxicity (CASKI) 1.26% [at 11.6 µM] | activity change, negative = cytotoxicity (Es-2) 5.5% [at 11.6 µM] | activity change, negative = cytotoxicity (HeLa) -13.3% [at 11.6 µM] | activity change, negative = cytotoxicity (Hek293T) 1.54% [at 11.6 µM] | activity change, negative = cytotoxicity (JEG-3) -6.68% [at 11.6 µM] | activity change, negative = cytotoxicity (OV90) -1.03% [at 11.6 µM] | activity change, negative = cytotoxicity (Tov112D) 7.99% [at 11.6 µM]

COc1ccc(-c2c(C)c(C(=O)NN3CCCCC3)nn2-c2ccc(Cl)cc2Cl)cc1
inactive: Potency [3] | Potency [9] | Potency [10] | Potency [11] | Potency (C33A) | Potency (CASKI) | Potency (Es-2) | Potency (HeLa) | Potency (Hek293T) | Potency (OV90) | Potency (Tov112D)

CC(C)c1ccc(NC(=O)C(c2ccccc2)N(C)C(=O)Cc2c[nH]c3ccccc23)cc1 (stereo unspecified)
inactive: outcome [4] | Potency [8] | Potency [10] | Potency [11] | Potency (C33A) | Potency (CASKI) | Potency (Es-2) | Potency (HeLa) | Potency (Hek293T) | Potency (JEG-3) | Potency (OV90) | Potency (Tov112D)
active: Potency [2] 79.4 µM | Potency [5] 20.5 µM

CNc1nc(-c2ccc3c(N)n[nH]c3c2)cc(N2CC(C(=O)NC3CCCCC3)CCC2C)n1 (stereo unspecified)
active: Potency [5] 0.578 µM | Potency [6] 1.15 µM
inactive: Potency [2] | Potency [3] | outcome [4] | Potency [7] | Potency [8] | Potency [9] | Potency [11] | Potency (C33A) | Potency (CASKI) | Potency (Es-2) | Potency (HeLa) | Potency (Tov112D)

O=C(/C=C/n1cnc(-c2cc(C(F)(F)F)cc(C(F)(F)F)c2)n1)NNc1cnccn1
active: Potency [5] 1.63 µM | Potency [6] 2.05 µM
inactive: Potency [3] | outcome [4] | Potency [7] | Potency [8] | Potency [9] | Potency [10] | Potency [11] | Potency (C33A) | Potency (CASKI) | Potency (HeLa)

C=C(C(=O)O)C1CC2=C(C)C(=O)CC2C(C)CC1O (stereo unspecified)
active: Potency [5] 11.5 µM | Potency [6] 5.78 µM | Potency [10] 26.7 µM
inactive: Potency [3] | outcome [4] | Potency [7] | Potency [9] | Potency [11] | Potency (C33A) | Potency (CASKI) | Potency (HeLa) | Potency (Tov112D)
